# An excerpt weighted towards active compounds, which were near 9.2% of everything screened.
# ELG1 repair inh: qHTS screen for small molecules that inhibit ELG1-dependent DNA repair in human embryonic kidney (HEK293T) cells expressing luciferase-tagged ELG1. 330,000 compounds, 2.3% hits. HEK293T ELG1-luciferase reporter, luminescence, 16 h; DNA damage induced by 5-fluorouridine. Potency, µM (series often up to 46.1 µM), actives largely listed as inhibitors. AID 504467, 2011; note: nearly all actives have a fitted effect of over 55% in size
#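 Quantitative HTS, concentration-response format. 2,000 cells/well co-treated with 5-fluorouridine and compound, 16 hr in 5% CO2 at 37 °C; ONE-Glo luminescence read after 30 min.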
# NPC1 promoter act: qHTS Assay for NPC1 Promoter Activators; Potency, µM (highest dose often 9.22 µM), usual class: activators; Huh7 NPC1 promoter luciferase reporter, 24 h; 320,000 compounds, 2.4% hits; note: nearly all actives have a fitted effect of over 60% in size
#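 Stable NPC1-promoter luciferase Huh7 line; cpd (DMSO) 24 h, 37 °C, 5% CO2; Amplite luciferase reagent 10 min RT; luminescence readout. qHTS format.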
# ELG1 genotoxic: qHTS screen for small molecules that induce genotoxicity in human embryonic kidney (HEK293T) cells expressing luciferase-tagged ELG1; HEK293T ELG1-luciferase reporter, luminescence, 16 h; Potency, µM (highest dose often 46 µM), hits mostly activators; 330,000 compounds, 1.3% hits; note: nearly all actives have a fitted effect of over 60% in size
#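 Reporter readout depends on ELG1 protein level, which increases with genetic stress. After 16 hr compound exposure at 37 °C, luciferase activity was quantified using ONE-Glo.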
# SMN2 splice up: qHTS Assay for Enhancers of SMN2 Splice Variant Expression; AID 1458, 2008; Potency, µM (titrated, usually from 46.1 µM), usual class: activators; 210,000 compounds, 2.8% hits; HEK293 SMN2-luciferase splicing reporter, luminescence, 30-36 h; note: nearly all actives have a fitted effect of over 55% in size
#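 HEK293 cells carry an SMN2 […]–luciferase reporter in which exon 7 inclusion puts luciferase in frame. Cells were plated 10-12 h before compound addition, then incubated 30-36 h at 37C. ONE-Glo luminescence was read; sodium butyrate at 4.5 mM final served as control.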
# Rab9 promoter act: qHTS Assay for Rab9 Promoter Activators; Huh7 Rab9 promoter-luciferase reporter, luminescence, 24 h; 320,000 compounds, 2.8% hits; Potency, µM (titrated, usually from 9.22 µM), hits mostly activators; note: nearly all actives have a fitted effect of over 60% in size
#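 Cells were plated at 1500 per well in reduced-serum medium with 10% FBS and left 2 h. Compound in DMSO was then added for 24 h at 37 °C. Reporter signal was read by luminescence after 10 min with luciferase detection reagent.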
# FLuc counter: qHTS profiling assay for firefly luciferase inhibitor/activator using purifed enzyme and Km concentrations of substrates (counterscreen for miR-21 project); Luciferin 4-monooxygenase (Photinus pyralis), P08659; purified FLuc, Km substrates, luminescence inhibition; Potency, µM (series often up to 57.5 µM), most hits filed as inhibitors; 360,000 compounds, 6.9% hits; AID 588342, 2011; note: nearly all actives have a fitted effect of over 55% in size
# Target sequence (P08659 whole entry, looked up): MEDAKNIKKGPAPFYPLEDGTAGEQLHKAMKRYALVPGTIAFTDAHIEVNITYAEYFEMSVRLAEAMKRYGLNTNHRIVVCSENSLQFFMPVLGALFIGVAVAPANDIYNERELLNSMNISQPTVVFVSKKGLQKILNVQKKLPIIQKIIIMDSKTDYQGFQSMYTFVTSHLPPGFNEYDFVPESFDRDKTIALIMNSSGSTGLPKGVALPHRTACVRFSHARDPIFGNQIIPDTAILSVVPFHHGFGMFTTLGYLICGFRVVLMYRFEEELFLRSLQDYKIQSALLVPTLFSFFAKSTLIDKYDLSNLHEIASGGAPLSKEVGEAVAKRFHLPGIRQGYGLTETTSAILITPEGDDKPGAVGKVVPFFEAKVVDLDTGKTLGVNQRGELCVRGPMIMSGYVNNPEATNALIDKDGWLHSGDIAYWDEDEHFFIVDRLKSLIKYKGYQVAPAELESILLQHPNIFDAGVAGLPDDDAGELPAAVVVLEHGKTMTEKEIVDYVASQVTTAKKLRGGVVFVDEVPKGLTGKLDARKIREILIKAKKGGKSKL
#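 Purified P. pyralis luciferase, 10 nM final, with Km-level 10 uM D-luciferin and 10 uM ATP in 50 mM Tris acetate pH 7.5, 10 mM Mg acetate, 0.01% Tween-20, 0.05% BSA; 6-point qHTS titration about 60 µM downward; luminescence read.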
# Hits are given with their value; n = inactive; u = inconclusive; x = not tested or not shown; [ ] = remark or other dose. Calls come from the whole dose curve; as a rule, active = well fitted curve in the direction sought with a large enough effect; inconclusive = small, poorly fitted or top-dose-only effect, or another doubt; inactive = no such curve, though single readings can be large; an effect the other way counts as inactive or inconclusive.
SMILES,ELG1 repair inh,NPC1 promoter act,ELG1 genotoxic,SMN2 splice up,Rab9 promoter act,FLuc counter
O=C(O)c1ccc(NS(=O)(=O)c2ccsc2C(=O)O)cc1,x,x,x,n,x,x
COc1cc(N[C@@H](C)CCCN)c2ncccc2c1,x,x,x,n,x,x
COc1ccc(/C=C/c2nc(N)nc(-c3ccccc3O)n2)cc1OC,20.6µM,n,n,n,n,u
COc1ccc(S(=O)(=O)N(CC(=O)NCc2ccc(C)cc2)c2ccc(Cl)cc2)cc1,x,x,x,n,x,n
CC(C)C[C@@H](CC(=O)N[C@@H](CCC(=O)O)CC(=O)O)NC(=O)[C@@H]1CNCC[C@H]1NC(=O)C[C@@H](NC(=O)C[C@H](CO)NC(=O)[C@@H]1CNCC[C@H]1N)C(C)C,x,x,x,n,x,x
c1ccc2c(c1)CCN(C1=Nc3cccc4cccc1c34)C2,u,n,n,16µM,2.8µM,6.7µM
COc1ccc(NC(=O)Cc2ccc(C)c(C)c2)cc1Cl,n,n,n,n,n,n
COc1ccc(C)cc1NC(=O)NNC(=O)C(C)Oc1ccc(F)cc1Cl (stereo not drawn),n,n,u,x,n,n
COc1ccc(S(=O)(=O)N(Cc2nc(-c3ccccc3)no2)C2CCCCC2)cc1,x,x,x,n,x,n
CCC(=O)Nc1ccc(C(=O)Nc2cccnc2)cc1,u,n,u,u,n,u
O=C(/C=C/c1ccc(F)cc1)c1cc(Br)ccc1O,u,n,n,x,n,u
O=C(O)c1cc(-c2ccc3c(c2)OCCO3)n[nH]1,n,n,n,x,n,11µM
Cc1c(C(=O)OCC(=O)N2CCN(c3ccccc3)CC2)oc2ccccc12,u,x,n,x,x,x
Cn1c(-c2cnn(-c3ccccc3)c2-n2cccc2)n[nH]c1=S,n,n,n,n,n,n
CCc1cccc(NC(=O)CCS(=O)(=O)c2ccc(C)cc2)c1,x,x,x,x,x,n
COc1ccc(/C=N/NC(=O)c2nn(-c3ccc(Cl)cc3)c(=O)c3c(N)scc23)cc1,n,n,n,n,n,u
COc1ccc(-n2c(=O)c3c(c4cc(OC)ccc4n3C)n(CCC(C)C)c2=O)cc1,x,x,x,x,x,n
COCc1cc(=O)[nH]c(Nc2nc3ccc(C)cc3o2)n1,u,n,23µM,n,n,17µM
CCOc1cccc(-c2c(C(=O)N/N=C/c3ccsc3)nnn2-c2nonc2N)c1,n,n,n,x,n,n
O=C(Nc1ccc(NC(=O)C2CCCCC2)nc1)c1ccccn1,u,u,u,22µM,3.5µM,17µM
COc1cc(Br)cc(CN2CCN(c3ncccn3)CC2)c1O,n,n,n,x,n,n
CN1CCOc2ccc(S(=O)(=O)N3CCN(S(=O)(=O)c4c(F)cccc4F)CC3)cc21,x,u,x,x,u,21µM
CC(=O)c1ccc(NC(=O)CSc2nccn2CCc2ccccc2)cc1,u,u,u,n,u,13.5µM
CC(C)c1ccc(OCc2nc(-c3ccccn3)no2)c(Br)c1,u,0.398µM,u,6.31µM,0.447µM,0.953µM
COc1ccc(NC(C)=O)cc1S(=O)(=O)Nc1ccc2c(c1)OCCO2,u,n,n,n,n,n
SMILES,ELG1 repair inh,NPC1 promoter act,ELG1 genotoxic,SMN2 splice up,Rab9 promoter act,FLuc counter
Cc1ccccc1Cn1ccc(-c2ccc3c(c2)OCO3)n1,u,u,n,n,n,15µM
O=C(Nc1cccs1)Nc1ccc(Br)cc1F,u,n,n,n,n,12µM
COc1cccc(C(=O)Nc2nnc(SCC(=O)Nc3ccc(NC(C)=O)cc3)s2)c1,u,2.8µM,u,x,3.5µM,0.48µM
Oc1ccc(-c2csc(Nc3ccccn3)n2)cc1,u,2µM,7.3µM,x,3.2µM,6.7µM
COc1ccc(-c2nc(SCC(=O)NC3CCCC3)c(-c3ccccc3)[nH]2)cc1OC,x,x,x,n,x,19µM
O=C(O)c1cc(NC(=O)c2ccc(Cl)c([N+](=O)[O-])c2)cc(C(=O)O)c1,n,n,u,n,n,n
O=C(NCCc1ccc2c(c1)OCCO2)c1ccccn1,u,2.2µM,u,x,2µM,12µM
CCCN1Cc2cccc(C(=O)Nc3ccc4c(c3)OCCO4)c2C1=O,n,n,n,n,n,15.1µM
Cc1ccccc1N1CCN(S(=O)(=O)c2nnc(NC(=O)c3ccc(C(C)C)cc3)s2)CC1,x,x,x,x,x,23.9µM
O=C(CCSCc1ccccc1F)N1CCN(c2ccccn2)CC1,u,n,18µM,u,u,19µM
CC(C)c1c(C(=O)N/N=C/c2ccc(Cl)cc2Cl)nnn1-c1nonc1N,n,n,n,x,n,6µM
Cc1nc(Oc2ccccc2C)c2oc3ccccc3c2n1,x,x,x,x,x,n
O=C(O)c1ccc(NC(=O)c2ccccc2NC(=O)c2ccccc2Cl)cc1,n,n,n,x,n,19µM
Cc1ccccc1OCC1Cc2c(nc(N)c(C#N)c2N)O1 (stereo not drawn),u,u,u,x,u,13µM
Cc1sc2ncnc(NCCN3CCOCC3)c2c1C,18.4µM,n,n,n,n,n
CC(=O)c1ccc(OCCCC(=O)NNC(=O)c2ccccn2)cc1,n,n,n,x,n,n
CCC(=O)C1CCCN(C(=O)CCc2nnc(C3(c4ccc(Cl)cc4)CCC3)o2)C1 (stereo not drawn),u,u,u,x,u,13.5µM
CCCc1cc(C(=O)Nc2cccc(Cl)c2C)no1,u,u,18µM,x,u,24µM
COc1cccc(N2CC(NC(=O)c3cccs3)CC2=O)c1 (stereo not drawn),x,x,x,x,x,n
CCOc1[nH]n(-c2ccccc2)c(=O)c1C=NCC(=O)OC,n,n,n,n,n,n
CCOc1ccc(N2CC(C)Cn3c2nc2c3c(=O)n(CC(=O)O)c(=O)n2C)cc1 (stereo not drawn),x,x,x,n,x,n
COc1ccc2c(c1)c1c(C)c3cnccc3c(C)c1n2CCCN,x,x,x,n[9.22 µM],x,x
Cc1ccc(-n2c3nc(=O)[nH]c(=O)c-3cc3c(C)nn(-c4ccccc4)c32)c(C)c1,n,n,n,n,n,n
O=C(COc1ccc2c(-c3ccccc3)cc(=O)oc2c1)NCC1CCC(C(=O)O)CC1 (stereo not drawn),n,n,n,x,n,21µM
CC(=O)c1cccc(NC(=O)c2ccc(CN3CCc4ccccc4C3)cc2)c1,8.2µM,n,n,x,n,u
O=C(N/N=C/c1ccccn1)c1cc(-c2ccc3ccccc3c2)n[nH]1,u,n,n,n,n,7.6µM
O=C(CNC(=O)c1ccc(Cl)cc1Cl)OCC(=O)c1ccc2c(c1)OCCO2,u,n,n,n,n,17µM
Cc1c(NC(=S)NC(=O)c2cc3ccccc3o2)cccc1C(=O)O,u,3.98µM,n,x,1.78µM,u

# Bioassay records deposited in PubChem by National Center for Advancing Translational Sciences (NCATS).
